Source: the supplement of paper PMC10338343
± gives the standard deviation.

Key:
[1] = tested on: MILI (PIWIL2) piRISC loaded with L1MC piRNA (26 nt); test: pre-steady-state target cleavage rate (min^-1); guide: L1MC piRNA 5'p-UAACUAAAUACUAUGCAAGCUGUAGG; higher = faster piRNA-guided slicing of the target; settings: auxiliary factor: 500 nM mouse GTSF1;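 note: 1 nM active piRISC with 0.1 nM target library at 33 °C single turnover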
Summary of the method: (§1)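 A transcribed, DNA-blocked target RNA library […] was incubated at 33 °C for 0–8 or 0–960 min with 1 nM active affinity-purified piRISC carrying one synthetic guide, in HEPES–potassium acetate buffer with or without 500 nM GTSF1 partner protein. Uncleaved targets were then sequenced and normalised to depth and to weakly complementary targets. Data from three trials were pooled, with k3 capped at 0.0001 min^-1, and a burst-and-steady-state fit yielded the pre-steady-state cleavage rate.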

[2] = tested on: EfPiwi piRISC loaded with L1MC piRNA (26 nt); test: pre-steady-state target cleavage rate (min^-1); auxiliary factor: 500 nM Ephydatia muelleri Gtsf1; guide: L1MC piRNA 5'p-UAACUAAAUACUAUGCAAGCUGUAGG; MIWI and MILI are mouse PIWI proteins and EfPiwi is from a freshwater sponge; tags in brackets are library labels; higher = faster piRNA-guided slicing of the target
Summary of the method: as §1

Row | Sequence | pre-steady-state target cleavage rate [1] | pre-steady-state target cleavage rate [2]
1 | UCCUGGAACAGCUUGCAUAGUAUUUAAUUA | 0.102 ± 0.021 | 0.00345 ± 0.0024
2 | UCCUCCUACAGCUUGCAUAGUAUAUAGUAA | 0.147 ± 0.023 | 0.00441 ± 0.002
3 | UCCUGCAUCAGCUUGCAUAGUAUUUACAAA | 0.126 ± 0.025 | 0.00323 ± 0.0016
4 | UCCUGGAACAGCUUGCAUAAGUAUUUAGUUA | 0.00757 ± 0.004 | 0.00284 ± 0.0024
5 | UCCUGGUUGUGCUUGCAUAGUAUUUAGAAA | 0.0381 ± 0.013 | 0.00415 ± 0.0022
6 | UCCUGGAACAGCUUGCAUAUUAUUUAGUUA | 0.0696 ± 0.008 | 0.0169 ± 0.0055
7 | UCCUGCUACAGCUUGCUUAGAAUUUAGUUA | 0.0543 ± 0.011 | 0.00357 ± 0.0018
8 | UCCUGCUACAGCUUGCAUAGUUUUUACAAA | 0.0689 ± 0.019 | 0.00339 ± 0.0026
9 | UCCUCCUACAGCUUGCAUAGUUAUUAGUUA | 0.0492 ± 0.015 | 0.0094 ± 0.0036
10 | UCCUGGAUGAGCUUGCAUAGUAUUUAGUCUA | 0.0419 ± 0.013 | 0.00413 ± 0.0026
11 | UCCUGGAACAGCUAGCAUAGUAUUUAGAAA | 0.219 ± 0.034 | 0.00262 ± 0.0023
12 | UCCUGCUACAGCUUGCAUAGUAUGUUAGUUA | 0.164 ± 0.036 | 0.00247 ± 0.002
13 | UCCUGGAUCAGCUAGCAUAGUAUUUAGAAA | 0.139 ± 0.016 | 0.0036 ± 0.0022
14 | UCCUGGAUCAGCUUCCAUAGUAUUUAGUAA | 0.0353 ± 0.0094 | 0.00347 ± 0.0017
